Inconclusive results are not listed. The source made the active and inactive calls. Calls come from the whole dose curve; as a rule, active = well fitted curve in the direction sought with a large enough effect; inconclusive = small, poorly fitted or top-dose-only effect, or another doubt; inactive = no such curve, though single readings can be large; an effect the other way counts as inactive or inconclusive.
Tests used:
[1] = HPAF-II 12hr Apoptosis Induction qHTS against the NCATS CANVASS Library (AID 1347358)
Summary of the method: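 Apoptosis in HPAF-II pancreatic cancer cells is scored as caspase 3/7 luminescence following a 12-hour exposure to an 11-point compound series.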

[2] = HEK293 24hr Apoptosis Induction qHTS against the NCATS CANVASS Library (AID 1347359)
Summary of the method: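 HEK293 cells, 500 per well, exposed to an 11-point compound series for 24 hours at 37 degrees C. Caspase 3/7 activity read by Caspase-Glo luminescence (DEVD substrate) after 15 min at room temperature.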

[3] = HPAF-II 18hr Apoptosis Induction qHTS against the NCATS CANVASS Library (AID 1347360)
Summary of the method: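 HPAF-II cells at 500/well were exposed for 18 h at 37 C to an 11-point compound series. Caspase-3/7 activity was read by Caspase-Glo luminescence after 15 min at RT.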

[4] = HEK293 12hr Apoptosis Induction qHTS against the NCATS CANVASS Library (AID 1347361)
Summary of the method: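 HEK293 cells (500/well) were exposed to an 11-point qHTS concentration series for 12 hours at 37 degrees C. Caspase-3/7 activity was then read by DEVD-substrate luciferase luminescence after 15 min at room temperature.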

[5] = system: NAD(P)H diaphorase (Clostridium kluyveri); assay: Diaphorse counterscreen qHTS: Assay Interference Panel against the NCATS CANVASS Library (AID 1347362)
Summary of the method: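 Clostridium kluyveri diaphorase in PBS + 0.01% Tween-20 preincubated 15 min with compounds. Resazurin and NADH then added for 5 min at room temperature in the dark; resorufin fluorescence read (ex 525, em 598).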

[6] = target: Luciferin 4-monooxygenase (Photinus pyralis) (UniProt P08659); assay: Firefly luciferase counterscreen qHTS: Assay Interference Panel against the NCATS CANVASS Library (AID 1347363)
Summary of the method: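 Purified P. pyralis luciferase (0.04 ug/mL, 4x reagent) added to Tris-acetate buffer with 0.013 mM D-luciferin, 0.013 mM ATP and 13.3 mM Mg-acetate; compounds preincubated 15 min, then luminescence read after 5 min, RT.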

[7] = KB-3-1 Cancer Cell Toxicity qHTS against the NCATS CANVASS Library (AID 1347366)
Summary of the method: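 KB-3-1 cells (500/well) in DMEM with 10% FBS were exposed to compounds for 72 h at 37C. Viability was read by CellTiter-Glo luminescence.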

[8] = qHTS for ATAD5 Agonist screened against the NCATS CANVASS Library (AID 1347367)
Summary of the method: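 Luciferase reporter under ATAD5 control, stably integrated in HEK293T cells (2000/well). Compounds (11 points) incubated 16 h at 37C; viability read first by CellTiter-Fluor, then luminescence reporting ATAD5 activation. MMS positive control.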

[9] = G06 Cancer Cell Toxicity qHTS against the NCATS CANVASS Library (AID 1347368)
Summary of the method: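 Cytotoxicity toward canine glioma G06 cells is scored from cellular ATP via luminescence after 72 hr compound exposure at 500 cells/well.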

[10] = qHTS for ATAD5 Antagonist screened against the NCATS CANVASS Library (AID 1347370)
Summary of the method: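 HEK293T cells with a stably integrated ATAD5-controlled luciferase reporter were exposed to compounds (11-pt) alongside 10 uM 5-fluorouridine as ATAD5 stabilizer for 16hr at 37C. Viability was read by CellTiter-Fluor fluorescence, then ATAD5 by luminescence.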

[11] = J3T Cancer Cell Toxicity qHTS against the NCATS CANVASS Library (AID 1347371); settings: J3T dog glioma viability, ATP luminescence, 72 h; at 91.4 µM (top of the series)
Summary of the method: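 Viability of the J3T glioma line from dog is scored by ATP luminescence after a 72 hr incubation with natural products.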

[12] = target: Nuclear receptor subfamily 1 group I member 3 (Homo sapiens) (UniProt Q14994); assay: qHTS for Constitutive Androstane Receptor (CAR) Antagonist screened against the NCATS CANVASS Library (AID 1347372)
Summary of the method: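 HepG2 cells stably carrying hCAR and CYP2B6-2.2kb luciferase reporter, 2500 cells/well, compound with 50 nM CITCO agonist for 24hr at 37C. ONE-Glo luminescence measured CAR activity; CellTiter-Fluor read viability.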

[13] = target: Nuclear receptor subfamily 1 group I member 3 (Homo sapiens) (UniProt Q14994); assay: qHTS for Constitutive Androstane Receptor (CAR) Agonist screened against the NCATS CANVASS Library (AID 1347373)
Summary of the method: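 CAR agonism is scored as CYP2B6-promoter luciferase induction in a double-stable transfected HepG2 line, where 1.5uM PK11195 is included in each well. Compounds were tested over a 24hr exposure.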

[14] = 10-beta competent E. coli microbial cell viability qHTS against the NCATS CANVASS Library (AID 1347376)
Summary of the method: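 Cytotoxicity toward competent E. coli is scored from cellular ATP content via BacTiter-Glo luminescence following overnight compound exposure at 37C, 5% CO2.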

[15] = DH5-alpha competent E. coli microbial cell viability qHTS against the NCATS CANVASS Library (AID 1347377)
Summary of the method: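 Cell viability of competent DH5-alpha E. coli is scored from ATP content by luminescence. Cells sit overnight at 37C with compound across an 11-point concentration series.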

[16] = qHTS for H2AX Agonists against the NCATS CANVASS Library (AID 1347378)
Summary of the method: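 CHO-K1 cells (1000/well, overnight at 37C) exposed to compounds at several concentrations for 3 hr at 37C, 0.76% DMSO final. Lysates read by TR-FRET (phospho-H2AX S139 Eu-cryptate antibody / H2AX-d2 antibody) after 24 hr at room temperature; 665/615 nm ratio.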

[17] = qHTS for Inflammasome Signaling Inhibitors: IL-1-beta AlphaLISA screen against the NCATS CANVASS Library (AID 1347379); settings: THP-1 LPS/ATP, IL-1B AlphaLISA secretion, 16 h; at 114 µM (top of the series)
Summary of the method: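 Human THP-1 cells were pretreated 1 hr at 37 °C with compounds (up to 57.5 uM final), then stimulated with LPS (250 ng/mL final) and ATP (1.25 mM final). Secreted IL-1B was read by AlphaLISA after 16 hr.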

[18] = qHTS for Antimalaria activity screened against the NCATS CANVASS Library (AID 1347380)
Summary of the method: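 Growth inhibition of asexual erythrocytic P. falciparum Dd2 was quantified by SYBR Green DNA staining. Cultures grew 72 h with compound (11-point series) in hypoxic gas at 37C; lysis and staining lasted 18 h.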

[19] = Inflammasome Signaling qHTS Counterscreen: IL-1-beta AlphaLISA counterscreen against the NCATS CANVASS Library (AID 1347381)
Summary of the method: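 To flag interference with the AlphaLISA read-out, a known amount of purified IL-1-beta (4 pg) replaced cell supernatant. Detection used anti-IL-1-beta acceptor beads, biotinylated antibody and streptavidin donor beads at room temperature.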

[20] = Cytotoxicity qHTS for assessment of Hepg2 cells membrane integrity screened against the NCATS CANVASS Library (AID 1347387)
Summary of the method: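 Fluorescence proportional to lysed-cell number, from LDH leaking out of HepG2 cells exposed 5 hr at 37C to 0.59 nM - 46 uM compound (11-point qHTS), is measured after 10 min with CytoTox-ONE.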

Measured: outcome

Sequence of Nuclear receptor subfamily 1 group I member 3 (Homo sapiens) (Q14994 whole entry, looked up): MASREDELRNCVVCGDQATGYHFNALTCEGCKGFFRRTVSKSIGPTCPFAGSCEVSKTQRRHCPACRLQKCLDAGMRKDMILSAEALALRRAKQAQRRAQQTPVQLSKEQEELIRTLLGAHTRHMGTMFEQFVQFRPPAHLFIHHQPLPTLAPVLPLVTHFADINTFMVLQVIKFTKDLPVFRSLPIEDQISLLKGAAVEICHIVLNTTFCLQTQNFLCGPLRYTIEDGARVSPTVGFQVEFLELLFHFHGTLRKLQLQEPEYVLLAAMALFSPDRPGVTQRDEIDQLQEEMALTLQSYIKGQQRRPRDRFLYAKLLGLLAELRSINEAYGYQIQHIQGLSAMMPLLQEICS
Sequence of Luciferin 4-monooxygenase (Photinus pyralis) (P08659 whole entry, looked up): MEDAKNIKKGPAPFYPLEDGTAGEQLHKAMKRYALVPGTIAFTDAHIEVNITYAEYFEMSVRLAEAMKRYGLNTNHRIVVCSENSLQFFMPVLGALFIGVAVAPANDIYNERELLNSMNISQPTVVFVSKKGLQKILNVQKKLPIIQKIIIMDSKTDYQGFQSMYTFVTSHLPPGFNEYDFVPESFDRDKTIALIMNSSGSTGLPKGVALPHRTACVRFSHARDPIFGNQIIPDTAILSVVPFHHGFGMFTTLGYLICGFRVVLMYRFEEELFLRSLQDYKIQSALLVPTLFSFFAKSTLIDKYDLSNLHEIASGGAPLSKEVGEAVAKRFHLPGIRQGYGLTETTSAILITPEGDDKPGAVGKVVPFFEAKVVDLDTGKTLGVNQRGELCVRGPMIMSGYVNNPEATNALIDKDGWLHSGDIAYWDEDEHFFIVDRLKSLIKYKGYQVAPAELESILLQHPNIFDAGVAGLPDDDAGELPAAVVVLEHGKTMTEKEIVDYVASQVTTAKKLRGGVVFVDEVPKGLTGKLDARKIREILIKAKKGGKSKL

NCCc1ccc(O)cc1
inactive: all assays above
